DRD3 antagonist = blocks the human D3 dopamine receptor. P35462. D3R cells, DiscoveRx beta-arrestin luminescence, antagonist mode; stronger effect = lower value. max response, negative = inhibition, %. 360,000 compounds, 2.5% hits. AID 652054; in the data active = max response below about -50%; inconclusive = no clear call, values can overlap the other calls; note: % is set by controls: 0 for no effect and ±100 for the full control effect
Target sequence (P35462 whole entry, looked up): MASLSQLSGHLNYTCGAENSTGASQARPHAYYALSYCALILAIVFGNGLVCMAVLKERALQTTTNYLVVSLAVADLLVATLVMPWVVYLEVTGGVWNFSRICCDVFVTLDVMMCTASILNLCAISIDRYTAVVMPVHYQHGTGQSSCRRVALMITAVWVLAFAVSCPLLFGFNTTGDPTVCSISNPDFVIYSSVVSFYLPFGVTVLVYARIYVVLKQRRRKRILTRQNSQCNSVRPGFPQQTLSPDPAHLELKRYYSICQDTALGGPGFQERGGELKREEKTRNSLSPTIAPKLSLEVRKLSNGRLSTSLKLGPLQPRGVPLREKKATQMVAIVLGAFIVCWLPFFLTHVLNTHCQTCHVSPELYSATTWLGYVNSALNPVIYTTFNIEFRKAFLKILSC
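Cells plated overnight at 1500 cells/well, then exposed to library compounds with dopamine controls for 90 minutes at 37 degrees C. DiscoveRx reagent added for 30–60 minutes at room temperature; luminescence read, quantitative HTS format.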
KB-V1 cytotox = kills drug-selected multidrug resistant KB-V1 cells; KB-V1 MDR cells viability, CellTiter-Glo, 72 h; Potency, µM (highest dose often 46.1 µM), hits mostly cytotoxic; 400,000 compounds, 3.4% hits; note: potency is the fitted concentration of half-maximal effect; % is set by controls: 0 for no effect and ±100 for the full control effect; nearly all actives have a fitted effect of over 60% in size
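Cytotoxicity toward P-gp-expressing KB-V1 cells was determined as loss of CellTiter-Glo luminescence after 72 h at 37 degrees C. Compounds were tested in quantitative HTS format across a concentration range, with curves fitted to normalized data.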
KB-3-1 cytotox = kills parental KB-3-1 adenocarcinoma cells; KB-3-1 viability, CellTiter-Glo ATP luminescence, 72 h; Potency, µM (highest dose often 46.1 µM), actives largely listed as cytotoxic; 400,000 compounds, 1.4% hits; note: potency is the fitted concentration of half-maximal effect; % is set by controls: 0 for no effect and ±100 for the full control effect; nearly all actives have a fitted effect of over 60% in size
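Screening of KB-3-1 cells (DMEM, 10% FBS, phenol-red free) ran from lowest to highest compound concentration; after 72 h at 37 °C viability was read luminescently and curves fitted.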
D3 ag = activates the human D3 dopamine receptor; P35462; D3R DiscoveRx beta-arrestin cells, luminescence, 90 min; max activation, %; 410,000 compounds, 0.58% hits; AID 652048; in the data active = max activation above about 30%; note: 0% is about no effect
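Agonist mode: compounds and dopamine controls were applied to plated cells for 90 min at 37 degrees C after an overnight attachment at 1500 cells/well. Luminescent read-out followed 30 - 60 minutes at room temperature with DiscoveRx detection reagent.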
MCF10A rerep = inducers of DNA re-replication in MCF 10A breast cells | MCF 10A DNA re-replication, Hoechst nuclear intensity, 48 h | Potency, µM (series often up to 46.1 µM), for the others: at the highest dose activity, positive = re-replication, usual class: activators | 350,000 compounds, 2.9% hits | AID 624296; note: potency is the fitted concentration of half-maximal effect; % of control where 0% means no effect; nearly all actives have a fitted effect of over 50% in size
SW480 rereplic = inducers of DNA re-replication in SW480 colon cancer cells; SW480 DNA re-replication, Hoechst DNA content imaging, 48 h; Potency, µM (top dose mostly 46.1 µM), without a hit: at the top dose re-replication activation, most hits filed as activators; 340,000 compounds, 1.8% hits; note: potency is the fitted concentration of half-maximal effect; % of control where 0% means no effect; nearly all actives have a fitted effect of over 55% in size
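Hoechst fluorescence of nuclei (405 nm excitation, 500-530 nm emission) measured by plate-scanning imager after 48 hr compound exposure at 37 C; re-replication scored as increased number of nuclei with elevated intensity.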
* = called active by the depositor; i = inactive; ? = inconclusive; . = no result given; ! = not confirmed by another sample; [ ] = dose if it differs, or a comment. Sampled rows, rich in hits. Any-hit rate of the full collection: about 8.9%. Unless noted, calls come from the whole dose curve; as a rule, active = well fitted curve in the direction sought with a large enough effect; inconclusive = small, poorly fitted or top-dose-only effect, or another doubt; inactive = no such curve, though single readings can be large; an effect the other way counts as inactive or inconclusive.

SMILES	DRD3 antagonist	KB-V1 cytotox	KB-3-1 cytotox	D3 ag	MCF10A rerep	SW480 rereplic
CN(C)c1ccc(/C=C/c2ccnc3ccccc23)cc1C=O	.	i	i	.	.	.
COc1cc2cc(C(c3nnnn3C3CCCC3)N(C)C3CCCCC3)c(=O)[nH]c2cc1OC (centres undefined)	14.3	i	i	0.0	-22.8%	-2.0%
COn1c(SCc2cccc(Cl)c2)nc2ccccc2c1=O	38.5	16.4µM*	?	14.4	18.4%	0.5%
c1ccc(Nc2nc(N3CCNCC3)nc(N3CCOCC3)n2)cc1	-79.3*	?	i	-0.6	?	?
CCCN(CCC)C(=O)c1nn(C)c2c1CSc1ccccc1-2	.	.	.	-10.3	.	.
O=C(NCc1ccccc1Cl)c1ccc(Cn2cc(C(F)(F)F)ccc2=O)cc1	6.2	6.51µM*	i	-5.1	8.7%	-1.7%
CCOC(=O)CNC(c1ccccc1)c1cc(Br)ccc1NC(C)=O (centres undefined)	-18.2	i	i	-16.7	-5.8%	2.91µM*
COc1ccc(NC(=O)CCc2nnc3n(C)c(=O)c4sccc4n23)cc1	.	.	.	3.3	.	.
O=C(NCc1ccco1)/C(=C/c1cccc(C(F)(F)F)c1)c1nc2ccccc2[nH]1	-26.6	20.6µM*	?	-1.7	23.1µM*	?
O=C(Cn1c(SCC(=O)N2CCc3ccccc32)nc2ccccc21)NC1CCCC1	-76.4*	i	?	-21.3	1.8%	-0.1%
Cc1cccc2c1N(C(=O)c1ccco1)C(C)(C)c1ssc(=S)c1-2	-24.7	?	i	-5.7	-1.8%	0.9%
CCCNC(=O)CCc1c(C)nc2nc(CNC(=O)c3ccccc3)nn2c1C	.	i	i	4.4	.	.
O=C(NCCc1cccc(Cl)c1)c1ccc(OC2CCN(Cc3ccccn3)CC2)cc1	-58.7*	i	i	-18.5	9.4%	5.4%
COc1cc(NC(=O)Cn2c(-c3ccccc3)cc(C(C)=O)c2C)cc(OC)c1	.	i	i	2.1	.	.
COc1cc(/C=N/Nc2ncc(C(F)(F)F)cc2Cl)cc(OC)c1OC	7.3	?	i	3.4	?	7.31µM*
CCCC1=Nc2cc(C(=O)NCCCOC(C)C)ccc2Sc2ccccc21	-21.1	7.31µM*	4.61µM*	-5.9	2.59µM*	5.8µM*
COc1cccc(CNC(=O)CSc2cc(C)[nH]c(=O)n2)c1	.	i	?	-6.8	.	.
O=C(CC(=O)OCc1ccccc1)OCc1ccccc1	9.1	i	i	1.5	-3.3%	0.1%
O=c1c2ccccc2ncn1CCCSc1ccc(Cl)cc1	10.8	i	i	0.3	2.2%	-1.5%
COc1cc2nc(SCC(=O)NCc3ccco3)n(Cc3ccc(Cl)cc3)c(=O)c2cc1OC	22.4	?	10.3µM*	-8.7	14.6µM*	18.4µM*
Cc1cccc(N2CCN(C(=O)c3ccc4ncsc4c3)CC2)c1C	17.5	?	4.61µM*	-2.4	9.2µM*	10.3µM*
Cc1ccc(C)c(CN2CCC(CNC(=O)Nc3ccc(C)c(C)c3)CC2)c1	?	18.4µM*	?	-15.2	?	?
CCOC(=O)c1cnc2c(ccc3ccccc32)c1Nc1ccccc1OC	.	i	?	2.1	.	.
CN(c1ccc(C(=O)N2CCCCCC2)cc1)S(=O)(=O)c1ccc(Cl)cc1	8.2	23.1µM*	i	2.9	2.2%	0.7%
CCOC(=O)c1cc2c(=O)n3ccccc3nc2n(Cc2ccco2)c1=NC(=O)c1cccnc1	-10.5	i	i	-3.8	?	6.51µM*
SMILES	DRD3 antagonist	KB-V1 cytotox	KB-3-1 cytotox	D3 ag	MCF10A rerep	SW480 rereplic
C=CCSc1nnc(NC(=O)COc2ccccc2)s1	-11.0	i	i	2.5	-8.3%	-48.9%
CCc1ccccc1NC(=O)N1CCN(Cc2nc3ccc(C)cc3o2)CC1	.	i	i	2.1	.	.
CCC1=Nc2cc(C(=O)NCCCOC)ccc2Sc2ccc(Br)cc21	.	?	0.82µM*	-6.8	.	.
CCc1ccc(NC(=O)c2sc3ncnc(N(C)C4CCCCC4)c3c2C)cc1	.	i	i	-8.5	.	.
CCOC(=O)c1[nH]c(C)c(C(=O)N(C)Cc2ccccc2)c1C	5.2	16.4µM*	i	-2.9	0.2%	-3.5%
CCCCOc1ccc(CNC(=O)c2cnc3sc(N4CCCCCC4)nn3c2=O)cc1	.	.	.	8.1	.	.
CCc1ccc(C(=O)/C=C/Nc2ccc(S(=O)(=O)Nc3onc(C)c3C)cc2)cc1	10.1	i	i	1.7	25.9µM*	13.0%
CC(=O)c1c(C)[nH]c(C(=O)Nc2nc(-c3ccc(-c4ccccc4)cc3)cs2)c1C	59.6	20.6µM*	14.6µM*	11.0	3.26µM*	4.8%
COc1ccc(C(=O)Nc2ccc3[nH]ccc3c2)cc1OC	8.4	i	?	9.6	?	4.5%
C[C@H](Cc1ccc(O)c(O)c1)[C@@H](C)Cc1ccc(O)c(O)c1	.	i	i	10.4	.	.
COc1ccc(Cl)c2sc(N(CCN(C)C)C(=O)CCS(=O)(=O)c3ccc(C)cc3)nc12	0.7	i	i	-1.3	?	-17.5%
N#Cc1c(N)nc(Sc2ccc(Cl)cc2)c(C#N)c1-c1ccccc1Cl	11.2	23.1µM*	4.61µM*	-0.6	?	?
COc1ccc(-c2nnc(Nc3ccc(OCC(N)=O)cc3)c3ccccc23)cc1	.	i	i	-3.9	.	.
COc1ccc(-n2c(COc3ccc(Cl)cc3)nnc2SCc2ccc(C#N)cc2)cc1	-21.6	?	i	-15.2	15.5%	2.5%
CN1CCC(C2(O)c3ccccc3CSc3sccc32)CC1 (centres undefined)	-66.6*	i	i	0.2	2.3%	-4.4%
COc1cc(C(=O)N2CCN(c3ccccn3)CC2)cc(OC)c1OC	9.0	i	i	3.6	-8.1%	-2.6%
Cc1ccc(C(=O)Nc2ncc([N+](=O)[O-])s2)cc1	0.5	i	?	-13.3	-5.6%	-7.0%
O=C(CNS(=O)(=O)c1ccccc1)NCc1ccccn1	-51.5*	i	i	1.8	-6.1%	-0.5%
COC(=O)c1cccc(Cn2nc(C)c([N+](=O)[O-])c2C)c1	3.8	?	i	0.2	3.6%	0.3%
CCOc1ccccc1NC(=O)c1cnn2c(C(F)F)cc(-c3ccccc3)nc12	.	i	18.4µM*	9.7	.	.
Cc1ccc(-c2nn(-c3ccccc3)cc2/C=N/NC(=O)c2ccc(Br)o2)cc1	0.8	i	i	38.8*	?	-2.8%
Nc1c(CO)nnn1-c1ccccc1	-53.8*	i	i	-18.6	2.4%	-4.9%
CCOc1ccc(-n2c(C)cc(/C=C3/C(=N)N4C(=NC3=O)SN=C4S(C)(=O)=O)c2C)cc1	6.6	i	i	2.7	14.6µM*	12.6%

Assay outcomes as filed in PubChem BioAssay.
